Most compounds without a hit are left out; they make up all but 6.9% or so of the library.
Giardia kill: Small Molecules that selectively kill Giardia lamblia: qHTS | Giardia lamblia trophozoite viability | activity change, % at 7.66 µM, hits read low | 340,000 compounds, 0.15% hits; in the data active means activity change below about -80%; inconclusive means between about -30% and that limit;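 further: parasites exposed to compound for two days anaerobically before the ATP read; on the % scale 0 is the no-effect control and ±100 the full control effect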
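Luminescence from cellular ATP indicates surviving trophozoites (100 cells/well) following 48 hrs anaerobic compound treatment at 37 deg C; signal develops 15-30 min at room temperature.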
IL1B secr inh: qHTS for Inhibitors of Inflammasome Signaling: IL-1-beta AlphaLISA Primary Screen; THP-1 LPS/ATP IL-1B secretion, AlphaLISA, 16 h; active compounds read low; activity change, % at 57.5 µM; 360,000 compounds, 4.7% hits; in the data active means activity change below about -50%; inconclusive means mostly about -30% to -49%; further: on the % scale 0 is the no-effect control and ±100 the full control effect
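THP-1 cells pretreated 1 hr with compounds (up to 57.5 uM final), then stimulated with LPS (250 ng/mL final) plus ATP (1.25 mM final); secreted IL-1B measured by AlphaLISA after 16 hr, decreased signal indicating inhibition.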
Vif-A3G inh: qHTS for Inhibitors of Vif-A3G Interactions: qHTS; HeLa A3G-eYFP + Vif (tagged APOBEC3G with the HIV-1 protein that degrades it), YFP fluorescence, overnight; Potency, µM (titrated, usually from 46.1 µM), inactives show at the highest dose activity, negative = active, most hits filed as inhibitors; AID 602310, 2012; 410,000 compounds, 0.076% hits; further: potency means the concentration at half of the fitted maximal effect; on the % scale 0 is the no-effect control and ±100 the full control effect; nearly all actives have a fitted effect of over 60% in size
Target sequence (Q9HC16 whole entry, looked up): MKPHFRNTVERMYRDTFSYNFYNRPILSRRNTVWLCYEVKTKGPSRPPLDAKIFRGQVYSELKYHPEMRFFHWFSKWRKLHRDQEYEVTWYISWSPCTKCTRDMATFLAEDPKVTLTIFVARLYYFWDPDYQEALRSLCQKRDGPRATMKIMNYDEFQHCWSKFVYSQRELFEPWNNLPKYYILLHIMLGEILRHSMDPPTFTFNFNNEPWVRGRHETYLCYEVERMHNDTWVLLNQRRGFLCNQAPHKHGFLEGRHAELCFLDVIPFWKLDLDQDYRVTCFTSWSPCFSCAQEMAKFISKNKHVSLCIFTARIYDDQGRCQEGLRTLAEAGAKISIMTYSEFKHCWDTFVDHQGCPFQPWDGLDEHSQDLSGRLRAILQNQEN
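HeLa cells stably expressing Vif and C-terminally eYFP-tagged A3G, seeded overnight at 37 deg C, then exposed to compound by pintool overnight at 37 deg C. Rise in yellow fluorescence (Ex 488/Em 500-530, Acumen) marks blocked Vif-driven A3G degradation.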
Vif-APOBEC3F blk: qHTS for Inhibitors of Vif-A3F Interactions: qHTS; HeLa A3F-eYFP + Vif (tagged APOBEC3F with the HIV-1 protein that degrades it), YFP fluorescence increase; Potency, µM (series often up to 46.1 µM), without a hit: top-dose activity, negative = active; 390,000 compounds, 0.2% hits; AID 602313, 2012; further: potency means the concentration at half of the fitted maximal effect; % of control where 0% means no effect; nearly all actives have a fitted effect of over 65% in size
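HeLa cells stably expressing A3F-eYFP plus Vif, plated and incubated overnight at 37 deg C, then exposed to compounds overnight at 37 deg C. Blocked degradation read as raised yellow fluorescence (Ex 488/Em 500-530).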
MCF10A rerep: A quantitative high throughput screen for small molecules that induce DNA re-replication in MCF 10a normal breast cells; MCF 10A DNA re-replication, Hoechst nuclear intensity, 48 h; Potency, µM (doses to about 46.1 µM), for inactives: top-dose activity, positive = re-replication, actives largely listed as activators; 350,000 compounds, 2.9% hits; further: potency means the concentration at half of the fitted maximal effect; % of control where 0% means no effect; nearly all actives have a fitted effect of over 50% in size
SW480 rerep: A quantitative high throughput screen for small molecules that induce DNA re-replication in SW480 colon adenocarcinoma cells; AID 624297, 2012; 340,000 compounds, 1.8% hits; Potency, µM (highest dose often 46.1 µM), for inactives: at the highest dose re-replication activation, most hits filed as activators; SW480 DNA re-replication, Hoechst DNA content imaging, 48 h; further: potency means the concentration at half of the fitted maximal effect; % of control where 0% means no effect; nearly all actives have a fitted effect of over 55% in size
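Compounds, transferred as 23 nL by pin tool, were incubated with cells for 48 hr; DNA content per nucleus was then quantified by Hoechst staining and fluorescence plate imaging.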
Numbers without * were called inactive; [ ] = another dose, or the depositor's remark. Unless noted, the call rests on the fitted dose curve; in most records, active means well fitted curve in the direction sought with a large enough effect; inconclusive means small, poorly fitted or top-dose-only effect, or another doubt; inactive means no such curve, though single readings can be large; an effect the other way counts as inactive or inconclusive.

`CCOCCCNC(=O)/C(C#N)=C/c1cc(C)c(O)c(C)c1` gave Giardia kill 7, IL1B secr inh 14, Vif-A3G inh 1%, Vif-APOBEC3F blk 0%, MCF10A rerep 23µM* and SW480 rerep inconclusive.
`Cc1cccc(Nc2c3c(nc4ccccc24)CCC3)c1` gave Giardia kill 3, Vif-A3G inh 0%, Vif-APOBEC3F blk 5%, MCF10A rerep -9% and SW480 rerep -53%.
`N/N=C/C(=N\Nc1ccc(Cl)cc1)C(=O)c1ccncc1` gave Giardia kill -10, IL1B secr inh -51*, Vif-A3G inh -15%, Vif-APOBEC3F blk 2%, MCF10A rerep -2% and SW480 rerep 10µM*.
For CC(C)C(Cl)=NOC(=O)Nc1ccc(S(N)(=O)=O)cc1 the results were Giardia kill 12, IL1B secr inh -99*, Vif-A3G inh -7%, Vif-APOBEC3F blk 4%, MCF10A rerep 2.9µM* and SW480 rerep inconclusive.
N/C(CCS(=O)(=O)c1ccc(Cl)cc1)=N\OC(=O)c1ccc(Cl)cc1 was read as Giardia kill 10, IL1B secr inh inconclusive, Vif-A3G inh 3%, Vif-APOBEC3F blk 10%, MCF10A rerep -1% and SW480 rerep 0%.
Screening CC(CCC(C)C(C)(C)C)[C@@H]1CC[C@H]2C3C[C@H](OS(O)(=S)=S)[C@H]4C[C@H](OS(O)(=S)=S)[C@@H](OS(O)(=S)=S)C[C@]4(C)[C@H]3CC[C@]12C (some centres undefined) (tested in a mixture with another compound) returned Giardia kill -8, IL1B secr inh -76*, Vif-A3G inh 8%, Vif-APOBEC3F blk 3%, MCF10A rerep inconclusive and SW480 rerep -59%.
CCCN(C(=O)Cn1cnc2sc(C)c(S(=O)(=O)N3CCN(c4ncccn4)CC3)c2c1=O)c1cccc(C)c1 was read as Vif-A3G inh -4% and Vif-APOBEC3F blk -6%.
Screening CCCOC(=O)CSc1nc(N)c(C#N)c(-c2ccco2)c1C#N returned Giardia kill 5, IL1B secr inh -88*, Vif-A3G inh -2%, Vif-APOBEC3F blk -3%, MCF10A rerep 0% and SW480 rerep 1%.
Cc1cc(N2CCN(Cc3cn(C)nc3-c3ccccc3F)CC2)cc(C)n1 was read as Giardia kill 3, IL1B secr inh inconclusive, Vif-A3G inh inconclusive, Vif-APOBEC3F blk -17%, MCF10A rerep 16µM* and SW480 rerep 7.3µM*.
`CCN1CCCC1CNCC(O)COc1ccc(C(C)(C)C)cc1C` (centres undefined) gave Giardia kill 2, IL1B secr inh inconclusive, Vif-A3G inh 4%, Vif-APOBEC3F blk 3%, MCF10A rerep 9.2µM* and SW480 rerep inconclusive.
`Cc1cc(C)n(-c2nnc(Cl)c3ccccc23)n1` gave Giardia kill -27, IL1B secr inh -103*, Vif-A3G inh -2%, Vif-APOBEC3F blk -23%, MCF10A rerep inconclusive and SW480 rerep inconclusive.
Screening CC(=O)N1CCc2cc(Br)cc(S(=O)(=O)CCC(=O)N3CCN(c4ccc(F)cc4)CC3)c21 returned Vif-A3G inh 3% and Vif-APOBEC3F blk -10%.
`O/N=C1\CC/C(=N\O)c2nn(-c3ccc(Cl)cc3Cl)nc21` gave Giardia kill -8, IL1B secr inh -51*, Vif-A3G inh -2%, Vif-APOBEC3F blk -1%, MCF10A rerep -1% and SW480 rerep -1%.
`N#Cc1c(N)[nH]c(=S)c(C#N)c1-c1ccccc1` gave Giardia kill -4, IL1B secr inh -8, Vif-A3G inh 0%, Vif-APOBEC3F blk -4%, MCF10A rerep inconclusive and SW480 rerep inconclusive.
Screening CCOC(=O)CC(=O)CSc1nc2ccsc2c(=O)n1Cc1ccccc1 returned Vif-A3G inh 4% and Vif-APOBEC3F blk 2%.
Fc1ccccc1CNc1nc(NCC2CC2)nc2ccsc12 was read as IL1B secr inh -76* and Vif-A3G inh -14%.
Screening CCc1nc2ccc(C(=O)Nc3ccc(OC)c(OC)c3)cn2c1N(CC)Cc1cccc(Br)c1 returned IL1B secr inh -57* and Vif-A3G inh -2%.
`COc1ccc(Oc2c(-c3ccc(O)cc3O)n[nH]c2C)cc1` gave Giardia kill 0, IL1B secr inh 26, Vif-A3G inh -10%, Vif-APOBEC3F blk -2%, MCF10A rerep inconclusive and SW480 rerep -6%.
Screening O=C1c2cccc3c([N+](=O)[O-])c(O)cc(c23)C(=O)N1Nc1ccccc1 returned Giardia kill -23, IL1B secr inh inconclusive, Vif-A3G inh inconclusive, Vif-APOBEC3F blk 10µM*, MCF10A rerep 10% and SW480 rerep -2%.
`CN1CCN(C2Cc3ccccc3Sc3ccc(Cl)cc32)CC1` (centres undefined) gave Giardia kill inconclusive, IL1B secr inh -17, Vif-A3G inh 0%, Vif-APOBEC3F blk 7% and MCF10A rerep inconclusive.
CCn1c(CNC(=O)C23CC4CC(CC(C4)C2)C3)nnc1SCC(=O)Nc1ccc(F)cc1 was read as Vif-A3G inh -5% and Vif-APOBEC3F blk -4%.
Screening COCCNC(=O)c1cccc(OC2CCN(Cc3ccc(Cl)c(F)c3)CC2)c1 returned Giardia kill 2, IL1B secr inh -53*, Vif-A3G inh 0%, Vif-APOBEC3F blk -4%, MCF10A rerep 1% and SW480 rerep -3%.
Screening COc1ccc(CCN2C(=S)N(c3ccccc3)C(=O)C2CC(=O)O)cc1OC (centres undefined) returned Giardia kill -22, IL1B secr inh 10, Vif-A3G inh -5%, Vif-APOBEC3F blk -19%, MCF10A rerep -3% and SW480 rerep -27%.
`C[C@H](CO)N1C[C@H](C)[C@@H](CN(C)C(=O)Nc2ccc(C(F)(F)F)cc2)Oc2c(NC(=O)CCC(F)(F)F)cccc2C1=O` gave Giardia kill 17, IL1B secr inh -66*, Vif-A3G inh -2%, Vif-APOBEC3F blk 1%, MCF10A rerep -43% and SW480 rerep -10%.
Screening COc1ccc(CNC(=O)c2ccc3nc(C(C)C)oc3c2)cc1OC returned Vif-A3G inh -12% and Vif-APOBEC3F blk 5%.
For Cc1ccc(-c2nnc3ccc(SCC(=O)c4ccccc4)nn23)cc1 the results were Giardia kill 0 and Vif-A3G inh 6%.
`COc1cc(C(=O)NCc2ccc3[nH]c(C)cc3c2)cc(OC)c1OC` gave Giardia kill 0, IL1B secr inh -6, Vif-A3G inh 0%, Vif-APOBEC3F blk -3%, MCF10A rerep inconclusive and SW480 rerep -47%.

Screens (PubChem BioAssay)
